Assay outcomes deposited in PubChem by several laboratories.
Most compounds without a hit are left out; they make up all but 2.2% or so of the library.
V-ATPase pH: regulators of yeast V-ATPase proton pumping, primary screen, pHLuorin cytosolic pH fluorescence | response, % at 10 µM | 350,000 tested, 0.37% active | S. cerevisiae; in the data active = response mostly above about 7.3%, no sharp cut-off; inactive = mostly below about 5.4%; also: actives read high
HTR2A ag: mouse Htr2a agonists via beta-arrestin recruitment, primary screen, cell-based, luminescence; 5-hydroxytryptamine receptor 2A (Mus musculus), P35363; activation, % at 7.6 µM; CHO-K1 mHTR2A beta-arrestin complementation; percent of 30 µM serotonin response; AID 624169, 2012; 360,000 tested, 0.66% active;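 active = activation above a run cutoff, the mean activation of all tested compounds plus 3 SD, cut at about 14% in these data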;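 also: 0% = plate median of compound wells and 100% = 30 µM serotonin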
VLA-4 inh: inhibition in human VLA-4 binding assay, primary screen, VLA-4 allosteric modulator project, MLPCN library, flow cytometry, VLA-4 expressing cells. inhibition, % (about 7 µM as worked out from the volumes in the protocol). ligand binding flow cytometry. 330,000 tested, 0.2% active. AID 2557, 2010. Integrin alpha-4 (Homo sapiens), P13612; in the data active = inhibition above about 50%
MEX-5 binding: MEX-5 zinc finger RNA-binding disruptors – biochemical, C. elegans, fluorescence polarization, MLPCN library, primary screen; Zinc finger protein mex-5 (Caenorhabditis elegans), Q9XUB2; MEX-5/FITC-TCR2 RNA binding; stronger effect = lower value; activity score (negative = inhibition of binding), % at 10 µM; 300,000 tested, 0.38% active; AID 1832, 2009;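 active = inhibition past about -25% in most replicates, and total fluorescence under double the plate's negative control median, limit read from the data; inconclusive = replicates evenly split on the limit, or fluorescence at least double controls; inactive = too little inhibition in most replicates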;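 also: 0% = DMSO and -100% = 5 µM competing unlabeled TCR2 RNA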
GASC-1 inh: inhibitors of GASC-1 histone demethylase, primary screen, biochemical, fluorescence, DELFIA europium. 330,000 tested, 0.069% active. inhibition, % at 2.35 µM. Lysine-specific demethylase 4C (Homo sapiens), Q9H3R0. GST-JMJD2C(1-420) H3K9me3 demethylation;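 active = more than half of a compound's replicate wells show inhibition beyond 50%, single wells judged on their own value; inconclusive = some, but no more than half, of replicates pass 50% inhibition; inactive = no replicate passes 50% inhibition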;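 also: signal counts dimethyl H3K9 product captured on neutravidin plate; 0% = median of DMSO wells and 100% = 0.3 times that DMSO median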
Target sequence (Q9H3R0 1-420 limits assumed): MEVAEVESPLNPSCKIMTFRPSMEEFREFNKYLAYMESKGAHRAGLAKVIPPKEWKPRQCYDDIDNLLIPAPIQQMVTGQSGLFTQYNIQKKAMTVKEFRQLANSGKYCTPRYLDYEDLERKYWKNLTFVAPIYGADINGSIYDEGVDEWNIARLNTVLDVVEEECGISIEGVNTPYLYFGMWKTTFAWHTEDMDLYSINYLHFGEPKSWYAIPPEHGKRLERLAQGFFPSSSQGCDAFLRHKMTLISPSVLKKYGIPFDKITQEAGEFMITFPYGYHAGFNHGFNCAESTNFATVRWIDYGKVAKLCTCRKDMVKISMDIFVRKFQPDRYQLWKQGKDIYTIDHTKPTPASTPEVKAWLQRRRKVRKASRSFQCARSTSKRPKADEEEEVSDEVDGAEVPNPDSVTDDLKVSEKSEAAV
Granule exo inh: LAMP-1 surface exposure blockers, TALL-104 cells – cell-based, flow cytometry, MLPCN library, primary screen; inhibition, % at 10 µM; AID 651702, 2012; TALL-104 LAMP-1 surface exposure; cells stimulated with thapsigargin and PMA; 360,000 tested, 0.66% active;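 active = inhibition above about 55%, limit read from the data; inconclusive = no clear call, values can overlap the other calls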
OPRM1 ag: OPRM1 agonists via beta-arrestin recruitment, confirmation, counter-screen for mouse HTR2A agonist project, cell-based, luminescence, single concentration; shares compounds with HTR2A ag; U2OS OPRM1 beta-arrestin PathHunter; DMSO 0%, DAMGO 9.3 µM 100%; activation, % at 9.3 µM; 2,300 tested, 5.3% active;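 active = mean activation above the mean of DMSO-only wells plus 3 SD, cut at about 0.5% in these data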
HTR2A ag conf: mouse HTR2A agonists, beta-arrestin recruitment, confirmation, cell-based, luminescence, CHO-K1 PathHunter, triplicate | 2,300 tested, 19% active | shares compounds with HTR2A ag | activation, % at 7.6 µM | DMSO 0%, 30 µM serotonin 100%;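 active = mean activation across triplicates above the hit threshold derived in the original primary screen, cut at about 15% in these data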
* marks the source's active call; other numbers are inactive results; ? = inconclusive; · = no result shown; ! = a repeat was not active.

SMILES	V-ATPase pH	HTR2A ag	VLA-4 inh	MEX-5 binding	GASC-1 inh	Granule exo inh	OPRM1 ag	HTR2A ag conf
O=C(NC1CCCCC1)c1ccccc1NC(=S)NC(=O)C1CC1	-3	0	1	-3	5	-4	·	·
CNC(=O)Oc1ccc2c(c1)[C@]1(C)CCN(C)[C@@H]1N2C	-1	20*!	10	1	-1	-1	-1	-1
O=C(Nc1ccc(Cl)cc1)Nc1nnc(SCc2ccc(Cl)cc2)s1	·	-2	-3	3	1	1	·	·
CC1=C(C(=O)N(C)C)CC(CC(=O)NC2CCCC2)C(=O)N1CCC1=CCCCC1 (stereo not given)	-1	-2	·	·	·	-1	·	·
COC(=O)C1CCN(CC(=O)Nc2ccc3c(c2)OCCO3)CC1	2	32*	20	·	-1	12	-1	42*
CCCCN(CC)C(=O)Cn1ncc2c1-c1cc(C)ccc1OC2	-1	17*	1	1	6	-3	-1	-1
O=C(N/N=C/c1ccc(-n2ccnc2)cc1)c1cccs1	-1	3	-3	0	4	0	·	·
CC(=O)Oc1ccccc1C(=O)Nc1ccccc1C(=O)N1CCCCC1	-2	7	4	0	-4	0	·	·
CC1CCCCC1NC(=O)COC(=O)c1cccn1C (stereo not given)	-6	15*	7	·	5	6	0	-5
CCN(CC(=O)NCc1ccc(Cl)cc1)C(=O)c1cccc(S(=O)(=O)Nc2ccc(OC)cc2)c1	0	0	0	-1	-9	-5	·	·
Cc1ccc(NC(=O)CN2CCN(c3ccccn3)CC2)cc1S(=O)(=O)N(C)C	-2	51*	10	0	5	-2	-1	118*
CCC(C)[C@H](NC(=O)C1CC(=O)N(c2ccc3c(c2)OCCO3)C1)C(=O)NC1CCCC1 (stereo not given in full)	0	-5	6	2	3	9	·	·
O=C(c1ccccc1C(=O)N1CCN(c2ccccc2)CC1)N1CCN(c2ccccc2)CC1	2	22*	2	·	-2	4	-1	-9
Cc1cc(C)c2oc(C(=O)N(Cc3ccccc3)c3ccccn3)cc(=O)c2c1	-4	-2	-2	1	-6	18	·	·
N#C/C=C(/N)N1CCN(c2ccc(Cl)c(Cl)c2)CC1	-1	35*	-7	0	-5	6	-1	19*
COc1ccc(-c2cc(=O)oc3cc(OCC(=O)Nc4ccc(CCO)cc4)ccc23)cc1	-1	1	22	2	53	-1	·	·
CC1CCN(c2c(NCC3CCC(C(=O)NCc4ccccc4Cl)CC3)c(=O)c2=O)CC1 (stereo not given)	2	19*	-14	-1	3	0	0	-4
COc1ccc2[nH]c3c(=O)n(CCCCC(=O)NCCC(C)C)c(=S)[nH]c3c2c1	5	-2	16	-2	-16	5	·	·
COc1ccc(C(C(=O)NC2CCCCC2)N(Cc2ccco2)C(=O)c2snc(C(N)=O)c2N)cc1 (stereo not given)	4	8	·	-3	-17	18	·	·
Cc1nn(C)c(Cl)c1CN1CCC(CO)(CCOc2ccccc2)CC1	-1	-1	2	-2	-3	12	·	·
CCOc1cccc(CN2CCC(n3nccc3NC(=O)C3CC3)CC2)c1O	3	-2	-6	2	15	11	·	·
CN(CCOc1cccc2ccccc12)Cc1ccccc1	-2	15*	-9	3	8	9	0	19*
O=C(CNC(=O)c1ccccc1Br)Nc1cccc(S(=O)(=O)Nc2ccccc2Cl)c1	1	1	·	·	·	-1	·	·
CC(=O)Nc1ccc(N(C(=O)CNC(=O)c2ccco2)C(C(=O)NCc2ccco2)c2ccccc2F)cc1 (stereo not given)	-1	-1	2	2	-23	-1	·	·
CCC1(C(=O)OC)NC(c2ccco2)C2C(=O)N(c3ccc(F)cc3)C(=O)C21 (stereo not given)	0	3	7	-1	-6	0	·	·
SMILES	V-ATPase pH	HTR2A ag	VLA-4 inh	MEX-5 binding	GASC-1 inh	Granule exo inh	OPRM1 ag	HTR2A ag conf
CCOc1ccccc1N1CCN(Cc2ccc(Br)s2)CC1	5	48*	-6	2	3	-1	0	26*
CC1(C)C(C=C(Cl)Cl)C1C(=O)N1CCN(Cc2ccccc2)CC1 (stereo not given)	-2	20*	13	1	-12	-2	-1	76*
Cc1ccc(C)c(NC(=O)c2ccc3ccccc3n2)c1	-3	4	-2	-1	-9	-9	·	·
CCCCN(C(=O)CCSc1ccc(F)cc1)c1c(N)n(Cc2ccccc2)c(=O)[nH]c1=O	0	-10	7	-1	1	-3	·	·
O=C(NCC(c1ccco1)N1CCN(c2ccccc2F)CC1)c1ccco1 (stereo not given)	0	15*	16	0	93	4	-1	36*
O=Cc1ccc(OC(=O)c2cccnc2)cc1	4	15*	-3	-1	-1	0	-1	-6
COc1ccc(S(N)(=O)=O)cc1C(=O)OCCCC(=O)c1ccccc1	1	-3	15	·	19	-3	·	·
CNS(=O)(=O)c1cccc(C(=O)OCc2csc(-c3ccccc3)n2)c1	2	-4	14	1	1	4	·	·
COc1ccc(N2CCN(C(=O)CCS(=O)(=O)c3ccc4c(c3)CCN4C(=O)C3CC3)CC2)cc1	0	16*	-9	2	-2	6	-1	-3
Cc1cccc(NC(=O)CSc2nnc(-c3ccco3)n2CC2CCCO2)n1 (stereo not given)	-1	15*	-30	4	-3	-1	-1	-5
Cc1nnsc1C(=O)N1CCCC1(C)C(=O)O (stereo not given)	·	27*	·	·	·	-1	-1	1
